Among the data in PubChem BioAssay are viability and remaining NAD values, retold here.

Several values for one entry are separate records, joined by “and”; a condition that tells them apart may be missing. Equal values may be shown once. The source holds several records for some structures; these can differ, active in one and inactive in another. Activity calls are given as the source filed them.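 The calls were made as follows, unless noted: active = normalized viability below 100% at a tested concentration; inactive = the rest.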

Chain of NAD(+) hydrolase SARM1 (Homo sapiens) (Q6SZW1 whole entry, looked up): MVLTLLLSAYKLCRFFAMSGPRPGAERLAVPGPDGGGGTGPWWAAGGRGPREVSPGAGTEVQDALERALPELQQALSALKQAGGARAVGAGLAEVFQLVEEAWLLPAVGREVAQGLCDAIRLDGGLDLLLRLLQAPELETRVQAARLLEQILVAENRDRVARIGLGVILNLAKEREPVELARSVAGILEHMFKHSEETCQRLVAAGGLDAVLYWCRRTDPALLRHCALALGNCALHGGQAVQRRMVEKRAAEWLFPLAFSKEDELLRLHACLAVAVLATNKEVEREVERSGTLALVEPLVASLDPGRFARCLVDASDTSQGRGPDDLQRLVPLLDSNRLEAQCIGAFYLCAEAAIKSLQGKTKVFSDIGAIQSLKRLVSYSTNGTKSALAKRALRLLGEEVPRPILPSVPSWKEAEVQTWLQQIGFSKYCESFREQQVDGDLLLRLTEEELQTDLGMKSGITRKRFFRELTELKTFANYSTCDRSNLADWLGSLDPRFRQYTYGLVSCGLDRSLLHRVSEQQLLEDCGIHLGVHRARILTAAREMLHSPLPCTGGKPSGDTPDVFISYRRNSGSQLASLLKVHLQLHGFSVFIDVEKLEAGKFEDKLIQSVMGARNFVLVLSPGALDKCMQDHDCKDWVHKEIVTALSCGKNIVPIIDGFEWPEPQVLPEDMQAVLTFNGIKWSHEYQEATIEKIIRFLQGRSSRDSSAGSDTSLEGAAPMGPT

Test system in one assay: not listed separately
The assay is described as follows: ovarian cancer cell viability with rucaparib, profiling panel, oncology-focused library, rucaparib conditional (AID 1508598). To be noted: patient-derived ovarian cancer cells, CellTiter-Glo viability, 144 h; at 1.25 µM; OCI-P5x cells; with rucaparib 20 µM; stronger effect = lower value; 100% = cells with rucaparib alone. A general note: In ATP-based viability assays light output follows the ATP content of the culture.
The term viability denotes a read-out of living cells in per cent, often relative to untreated cells. With `Cc1ccc(NC(=O)c2ccc(CN3CCN(C)CC3)cc2)cc1Nc1nccc(-c2cccnc2)n1`, the viability is 95.6% (active) and 99.9% (active).
The same measure, in the same setting: for `O=NN(CCCl)C(=O)NC1CCCCC1` the value was 90.9% (active); for `O=c1c(O)c(-c2ccc(O)c(O)c2)oc2cc(O)cc(O)c12`, 103% (inactive); for `COc1cc2c(N3CCN(C(=O)Nc4ccc(OC(C)C)cc4)CC3)ncnc2cc1OCCCN1CCCCC1`, 105% (inactive).
On to `COC(=O)Nc1nc2ccc(C(=O)c3cccs3)cc2[nH]1`, for which the viability was 67.3% (active).
In the case of `CN(Cc1cnc2nc(N)nc(N)c2n1)c1ccc(C(=O)N[C@@H](CCC(=O)O)C(=O)O)cc1`, the viability was 101% (inactive).

The assay is the same for the next values; noted with them: patient-derived ovarian cancer cells, CellTiter-Glo viability, 144 h; at 1.25 µM; OCI-P5x cells; without rucaparib; stronger effect = lower value.
On to `Cc1ccc(NC(=O)c2ccc(CN3CCN(C)CC3)cc2)cc1Nc1nccc(-c2cccnc2)n1`, for which the viability was 95.1% (active) and 100% (inactive).
Still for that read-out and setting: in the case of `O=NN(CCCl)C(=O)NC1CCCCC1` it was 108% (inactive); in that of `O=c1c(O)c(-c2ccc(O)c(O)c2)oc2cc(O)cc(O)c12`, 107% (inactive); in that of `COc1cc2c(N3CCN(C(=O)Nc4ccc(OC(C)C)cc4)CC3)ncnc2cc1OCCCN1CCCCC1`, 90% (active).
With `COC(=O)Nc1nc2ccc(C(=O)c3cccs3)cc2[nH]1`, the viability was 48% (active).
Still for that read-out and setting: in the case of `CN(Cc1cnc2nc(N)nc(N)c2n1)c1ccc(C(=O)N[C@@H](CCC(=O)O)C(=O)O)cc1` it was 90.7% (active).

Staying with this assay, now noted: patient-derived ovarian cancer cells, CellTiter-Glo viability, 144 h; at 5 µM; OCI-C5x cells; with rucaparib 10 µM; stronger effect = lower value; 100% = cells with rucaparib alone.
Take `Cc1ccc(NC(=O)c2ccc(CN3CCN(C)CC3)cc2)cc1Nc1nccc(-c2cccnc2)n1`: the viability was 133% (inactive) and 131% (inactive).
The same measure, in the same setting: in the case of `O=NN(CCCl)C(=O)NC1CCCCC1` it was 118% (inactive); in that of `O=c1c(O)c(-c2ccc(O)c(O)c2)oc2cc(O)cc(O)c12`, 109% (inactive); in that of `COc1cc2c(N3CCN(C(=O)Nc4ccc(OC(C)C)cc4)CC3)ncnc2cc1OCCCN1CCCCC1`, 158% (inactive).
The same measure, in the same setting: for `COC(=O)Nc1nc2ccc(C(=O)c3cccs3)cc2[nH]1` the value was 55.3% (active); for `CN(Cc1cnc2nc(N)nc(N)c2n1)c1ccc(C(=O)N[C@@H](CCC(=O)O)C(=O)O)cc1`, 27.2% (active).

Staying with this assay, now noted: patient-derived ovarian cancer cells, CellTiter-Glo viability, 144 h; at 5 µM; OCI-C5x cells; without rucaparib; stronger effect = lower value.
`Cc1ccc(NC(=O)c2ccc(CN3CCN(C)CC3)cc2)cc1Nc1nccc(-c2cccnc2)n1`: the viability was 124% (inactive) and 134% (inactive).
Consider `O=NN(CCCl)C(=O)NC1CCCCC1`, for which the viability was 124% (inactive).
With `O=c1c(O)c(-c2ccc(O)c(O)c2)oc2cc(O)cc(O)c12`, the viability is 120% (inactive).
As for `COc1cc2c(N3CCN(C(=O)Nc4ccc(OC(C)C)cc4)CC3)ncnc2cc1OCCCN1CCCCC1`, the viability is 138% (inactive).
Same read-out and setting: in the case of `COC(=O)Nc1nc2ccc(C(=O)c3cccs3)cc2[nH]1` it was 38.7% (active); in that of `CN(Cc1cnc2nc(N)nc(N)c2n1)c1ccc(C(=O)N[C@@H](CCC(=O)O)C(=O)O)cc1`, 26% (active).

Staying with this assay, now noted: patient-derived ovarian cancer cells, CellTiter-Glo viability, 144 h; at 5 µM; OCI-P5x cells; with rucaparib 20 µM; stronger effect = lower value; 100% = cells with rucaparib alone.
As to `Cc1ccc(NC(=O)c2ccc(CN3CCN(C)CC3)cc2)cc1Nc1nccc(-c2cccnc2)n1`, the viability was 84.6% (active) and 98.4% (active).
With `O=NN(CCCl)C(=O)NC1CCCCC1`, the viability was 97.4% (active).
Same read-out and setting: for `O=c1c(O)c(-c2ccc(O)c(O)c2)oc2cc(O)cc(O)c12` the value was 90.4% (active); for `COc1cc2c(N3CCN(C(=O)Nc4ccc(OC(C)C)cc4)CC3)ncnc2cc1OCCCN1CCCCC1`, 115% (inactive).
Regarding `COC(=O)Nc1nc2ccc(C(=O)c3cccs3)cc2[nH]1`, the viability was 52.5% (active).
As to `CN(Cc1cnc2nc(N)nc(N)c2n1)c1ccc(C(=O)N[C@@H](CCC(=O)O)C(=O)O)cc1`, the viability is 94% (active).

The assay is the same for the next values; noted with them: patient-derived ovarian cancer cells, CellTiter-Glo viability, 144 h; at 5 µM; OCI-P5x cells; without rucaparib; stronger effect = lower value.
Turning to `Cc1ccc(NC(=O)c2ccc(CN3CCN(C)CC3)cc2)cc1Nc1nccc(-c2cccnc2)n1`, the viability is 89.8% (active) and 103% (inactive).
In the case of `O=NN(CCCl)C(=O)NC1CCCCC1`, the viability was 125% (inactive).
Same read-out and setting: for `O=c1c(O)c(-c2ccc(O)c(O)c2)oc2cc(O)cc(O)c12` the value was 107% (inactive).
Still for that read-out and setting: in the case of `COc1cc2c(N3CCN(C(=O)Nc4ccc(OC(C)C)cc4)CC3)ncnc2cc1OCCCN1CCCCC1` it was 86.2% (active).
The same measure, in the same setting: for `COC(=O)Nc1nc2ccc(C(=O)c3cccs3)cc2[nH]1` the value was 14.7% (active); for `CN(Cc1cnc2nc(N)nc(N)c2n1)c1ccc(C(=O)N[C@@H](CCC(=O)O)C(=O)O)cc1`, 87.3% (active).

Another assay has as its target NAD(+) hydrolase SARM1 (Homo sapiens) (UniProt Q6SZW1). The assay is described as follows: SARM1 TIR NADase inhibitors, cell lysate, NAD-Glo luminescence (AID 1508614;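 active = compound whose remaining NAD level is above about 45 nM, limit read from the data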;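 also: higher remaining NAD means stronger inhibition of SARM1 NADase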). To be noted: SAM-TIR HEK293T lysate NADase, at 1 µM, stronger effect = higher value.
Turning to `COc1cc(OC)c(C(=O)CCCN2CCCC2)c(OC)c1`, the remaining NAD is 10 nM (inactive).
Same read-out and setting: for `COc1ccc2nc(S(=O)Cc3ncc(C)c(OC)c3C)[nH]c2c1` (stereo unspecified) the value was 10 nM (inactive); for `CC(C)[C@H](N)C(=O)OCCOCn1cnc2c(=O)[nH]c(N)nc21`, 10 nM (inactive); for `Cc1ccc(NC(=O)c2ccc(CN3CCN(C)CC3)cc2)cc1Nc1nccc(-c2cccnc2)n1`, 10 nM (inactive).
Same read-out and setting: for `C[N+]1(C)[C@@H]2CC(OC(=O)[C@H](CO)c3ccccc3)C[C@H]1[C@@H]1O[C@@H]12` (stereo partly specified) the value was 10 nM (inactive).
Turning to `O=C(NCCO[N+](=O)[O-])c1cccnc1`, the remaining NAD is 10 nM (inactive).
On the same count and under the same terms, for `CCN1CCN(C(=O)N[C@@H](C(=O)N[C@@H]2C(=O)N3C(C(=O)O)=C(CSc4nnnn4C)CS[C@H]23)c2ccc(O)cc2)C(=O)C1=O` the value was 10 nM (inactive).
Still for that read-out and setting: in the case of `CNNCc1ccc(C(=O)NC(C)C)cc1` it was 10 nM (inactive); in that of `CCOC(=O)[C@H](CCc1ccccc1)N[C@@H](C)C(=O)N1CCC[C@H]1C(=O)O`, 10 nM (inactive); in that of `O=NN(CCCl)C(=O)NC1CCCCC1`, 10 nM (inactive).
`COc1ccc(C(=O)CC(=O)c2ccc(C(C)(C)C)cc2)cc1`: the remaining NAD is 10 nM (inactive).
The same measure, in the same setting: in the case of `NNc1nncc2ccccc12` it was 10 nM (inactive); in that of `O=NN(CCCl)C(=O)NCCCl`, 10 nM (inactive); in that of `Cc1cn[nH]c1`, 10 nM (inactive).
Regarding `C#C[C@]1(O)CC[C@H]2[C@@H]3CCc4cc(O)ccc4[C@H]3CC[C@@]21C`, the remaining NAD is 10 nM (inactive).
On to `COC1=C(OC)C(=O)C(CCCCCCCCCCO)=C(C)C1=O`, for which the remaining NAD was 10 nM (inactive).
For `Cc1[nH]c(=O)c(C#N)cc1-c1ccncc1`, the remaining NAD is 10 nM (inactive).
Still for that read-out and setting: in the case of `COc1cc2c(N3CCN(C(=O)Nc4ccc(OC(C)C)cc4)CC3)ncnc2cc1OCCCN1CCCCC1` it was 10 nM (inactive); in that of `Nc1nc(=S)c2[nH]cnc2[nH]1`, 10 nM (inactive).
On the same count and under the same terms, for `CCCN(CCC)C(=O)C(CCC(=O)O)NC(=O)c1ccccc1` (stereo unspecified) the value was 10 nM (inactive).
In the case of `CC(N)C12CC3CC(CC(C3)C1)C2` (stereo unspecified), the remaining NAD was 10 nM (inactive).
In the case of `Oc1ccc(OCc2ccccc2)cc1`, the remaining NAD is 10 nM (inactive).
Still for that read-out and setting: for `COC(=O)Nc1nc2ccc(Sc3ccccc3)cc2[nH]1` the value was 10 nM (inactive).
On the same count and under the same terms, in the case of `CC(=O)O[C@]1(C(C)=O)CC[C@H]2[C@@H]3C=C(Cl)C4=CC(=O)[C@@H]5C[C@@H]5[C@]4(C)[C@H]3CC[C@@]21C` it was 10 nM (inactive).
As to `CO[C@@H]1[C@@H](OC(N)=O)[C@@H](O)[C@H](Oc2ccc3c(O)c(NC(=O)c4ccc(O)c(CC=C(C)C)c4)c(=O)oc3c2C)OC1(C)C`, the remaining NAD was 10 nM (inactive).
Still for that read-out and setting: in the case of `Nc1ncnc2c1ncn2[C@@H]1O[C@H](CO)[C@@H](O)[C@H]1O` it was 10 nM (inactive).
The same measure, in the same setting: in the case of `Cc1ccc(S(=O)(=O)NC(=O)NN2CC3CCCC3C2)cc1` (stereo unspecified) it was 10 nM (inactive).
In the case of `CN(Cc1cc(Br)cc(Br)c1N)C1CCCCC1`, the remaining NAD is 10 nM (inactive).
Same read-out and setting: in the case of `O=c1oc2c(O)c(O)cc3c(=O)oc4c(O)c(O)cc1c4c23` it was 10 nM (inactive); in that of `Cn1c(=O)c2c(ncn2C)n(C)c1=O`, 10 nM (inactive).
